Data from PubChem BioAssay AID1347414 (National Center for Advancing Translational Sciences (NCATS), 2020).
Results filed as inconclusive are left out. Activity calls are given as the source filed them. Calls come from the whole dose curve; as a rule, active = well fitted inhibition curve with a large enough effect; inconclusive = small, poorly fitted or top-dose-only effect; inactive = no such curve, though single readings can be large or run the other way.

assay: qHTS to identify inhibitors of the type 1 interferon - major histocompatibility complex class I in skeletal muscle: Secondary screen by immunofluorescence; settings: C25cl48 myoblasts, IFN-b induced HLA-ABC immunofluorescence, 24 h, Viability; series mostly up to 49.8 µM; activity change, negative = inhibition: at the top concentration; note: nearly all actives have a fitted effect of over 70% in size;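 for activity change, negative = inhibition: digitonin at 100 µM served as the cytotoxic control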
From the text: Assay Submitter (PI): Travis B. Kinder Ph.D. & James Inglese Ph.D. Assay Development and Screening Technology Laboratory (ADST) National Center for Advancing Translational Sciences (NCATS), Rockville, MD National Institute of Health (NIH), Bethesda, Maryland Idiopathic inflammatory myopathies, collectively referred to as myositis, are a group of rare autoimmune diseases characterized by skeletal muscle inflammation, weakness, and usually accompanied by systemic pathologies of the skin, lungs, or vasculature. Current immunosuppressive therapies and glucocorticoids are often not curative and are accompanied by harsh side effects, especially in children with juvenile myositis. We initiated a drug repurposing and development program to identify more targeted, less toxic therapeutics to treat myositis. Although its cause is not known, muscle from a subset of patients have an abundance of the inflammatory type 1 interferon (IFN) and a down-stream product major histocompatibility complex class I (MHC class I), which are both thought to contribute to damage and weakness. We conducted quantitative high throughput screening (qHTS) on 6,576 compounds (4,679 unique) through a series of cell-based assays to identify those that inhibit the IFN-stimulated expression of MHC class I in muscle precursor cells (myoblasts). The compound identification and evaluation strategy utilized a primary screen with reporter-tagged MHC class I in genome-engineered myoblasts, ATP content counter screen for viability, HLA-ABC immunofluorescence secondary screen, and HLA-B RT-qPCR tertiary screen. To verify activity of compounds identified by qHTS in HLA-B HiBit reporter cells, compounds were assayed by high throughput HLA-ABC immunofluorescence. Briefly, 216 compounds identified from primary and counter screening as inhibitory with minimal cytotoxicity were dispensed into black/clear bottom […] using acoustic dispensing in an 11-point, 1:3 titration with a high final concentration of 50 uM. Normal immortalized human myoblasts C25cl48 were added to the plates with 4.0 ng/ml human IFN-beta for 24 hours, fixed, stained by immunofluorescence for HLA-ABC protein, nuclei, and cell body, and analyzed by laser scanning cytometry as described by Auld et al., 2006. References: Auld DS, Johnson RL, Zhang Y, Veith H, Jadhav A, Yasgar A, Simeonov A, Zheng W, Martinez ED, Westwick JK, Austin CP, Inglese J. 2006. Fluorescent protein-based cellular assays analyzed by laser-scanning microplate cytometry in 1536-well plate format. Methods Enzymol 414:566-89. doi:10.1016/S0076-6879(06)14029-X
PROTOCOL TABLE (as described by Inglese et al., 2007) SEQUENCE No. (e.g., 1, 2, 3, etc.); […] (e.g., Cells, Incubation, Reagent, etc.); VALUE; DESCRIPTION 0; Compounds; 25 nl; Follow-up compounds dispensed at 25 nl/well with Labcyte Echo 655 acoustic dispenser in triplicate Aurora ChemLib 1536K black/clear bottom, low base, TC 1536-well plates (00019324). Also dispensed 25 nl/well DMSO control, ruxolitinib IFN-b inhibitor control titration, and digitonin cytotoxic control 1a; Cells; 5 uL; Multidrop Combi (Thermo Scientific) to seed 125 cells/well into eight plates in 5 ul/well of iHSKM growth medium (GM) without dexamethasone into columns 1+2. Add metal lids with gas-exchange holes 1b; Cells; 5 uL; Multidrop Combi (Thermo Scientific) to seed 125 cells/well into eight plates in 5 ul/well of iHSKM GM without dexamethasone + 4 ng/ml IFN-b into columns 3 - 48. […]
% is set by controls: 0 for no effect and ±100 for the full control effect; potency is the fitted concentration of half-maximal effect.

Structure (SMILES)	activity change, negative = inhibition	Potency
CC(=O)Oc1ccc(C2(c3ccc(OC(C)=O)cc3)C(=O)Nc3ccccc32)cc1	12.6% (inactive)	–
C=CC(=O)N1CCc2ccc(-n3c(=O)ccc4cnc5ccc(-c6cnn(C)c6)cc5c43)cc21	–	16.2 µM (active)
O=C(Nc1cn[nH]c1-c1nc2ccc(CN3CCOCC3)cc2[nH]1)NC1CC1	-21.8% (inactive)	–
COC(=O)c1nc(Cl)c(Cl)nc1N	–	9.13 µM (active)
C[C@H](NC(=O)/C(C#N)=C/c1cccc(Br)n1)c1ccccc1	–	12.9 µM (active)
C#Cc1cccc(Nc2ncnc3cc(OC)c(OCCCCCCC(=O)NO)cc23)c1	-3.83% (inactive)	–
Cc1ccc(-c2ncn(-c3ccc(Nc4nccc(-c5cccc(N6CCOCC6)c5)n4)cc3)n2)cn1	-0.586% (inactive)	–
CN(Cc1ccc(/C=C/C(=O)NO)cc1)CC12CC3CC(CC(C3)C1)C2	-7.65% (inactive)	–
CS[C@H]1SC[C@@H]2C(=O)N(C)[C@H](C(C)C)C(=O)OC[C@H](NC(=O)c3cnc4ccccc4n3)C(=O)N[C@H](C)C(=O)N(C)[C@H]1C(=O)N(C)[C@H](C(C)C)C(=O)OC[C@H](NC(=O)c1cnc3ccccc3n1)C(=O)N[C@H](C)C(=O)N2C	-4.37% (inactive)	–
CC(=O)c1cnc2ccc(-c3cc(Cl)c(O)c(Cl)c3)nc2c1NC1CCC(CN(C)C)CC1 (stereo not given)	–	14.5 µM (active)
Cc1c(C(=O)Nc2ccc(Oc3ccnc4[nH]cc(-c5ccccc5)c34)c(F)c2)c(=O)n(-c2ccc(F)cc2)n1C	-17.2% (inactive)	–
N#CC[C@H](C1CCCC1)n1cc(-c2ncnc3[nH]ccc23)cn1	-5.42% (inactive)	–
O=C(CCCCCCC(=O)Nc1ccccc1)NO	4.55% (inactive)	–
C[C@H](Nc1ncnc2nc[nH]c12)c1cc2cccc(Cl)c2c(=O)n1-c1ccccc1	-1.87% (inactive)	–
CC[C@@]1(O)C(=O)OCc2c1cc1n(c2=O)Cc2c-1nc1ccccc1c2/C=N/OC(C)(C)C	-26% (inactive)	–
Nc1ccccc1NC(=O)c1ccc(CNc2nccc(-c3cccnc3)n2)cc1	-4.92% (inactive)	–
Cc1ccc(C(N)=O)cc1Nc1nccc(-c2cn(C(C)C)c3cnccc23)n1	0.513% [at 99.5 µM] (inactive)	–
Cc1ccc([N+](=O)[O-])cc1S(=O)(=O)N(C)/N=C/c1cnc2ccc(Br)cn12	0.361% (inactive)	–
O=C1NCCc2[nH]c(-c3ccncc3)cc21	-11.3% (inactive)	–
CCc1cc(C(N)=O)ccc1-n1nc(C(C)C)c2c(-n3cnc(-c4cnn(C)c4)c3)ccnc21	0.722% (inactive)	–

Structure (SMILES)	activity change, negative = inhibition	Potency
COc1cccc2c1C(=O)c1c(O)c3c(c(O)c1C2=O)C[C@@](O)(/C(CO)=N/NC(=O)CCCCCN1C(=O)C=CC1=O)C[C@@H]3O[C@H]1C[C@H](N)[C@H](O)[C@H](C)O1	3.1% (inactive)	–
CC[C@@]1(O)C(=O)OCc2c1cc1n(c2=O)Cc2cc3c(CN(C)C)c(O)ccc3nc2-1	-1.12% (inactive)	–
CC(C)(C)c1nc(-c2cccc(NS(=O)(=O)c3c(F)cccc3F)c2F)c(-c2ccnc(N)n2)s1	9.89% (inactive)	–
CO[C@H]1C(=O)[C@]2(C)[C@@H](OC)C[C@H]3OC[C@@]3(OC(C)=O)[C@H]2[C@H](OC(=O)c2ccccc2)[C@]2(O)C[C@H](OC(=O)[C@H](O)[C@@H](NC(=O)OC(C)(C)C)c3ccccc3)C(C)=C1C2(C)C	0.182% (inactive)	–
C[C@@H]1CCN(C(=O)CC#N)C[C@@H]1N(C)c1ncnc2[nH]ccc12	0.722% (inactive)	–
C[C@]12CCC(=O)C=C1CC[C@H]1[C@@H]3CC[C@](O)(C(=O)CO)[C@@]3(C)C[C@H](O)[C@@]12F	7.29% (inactive)	–
CCCCc1nc2cc(/C=C/C(=O)NO)ccc2n1CCN(CC)CC	-17.6% (inactive)	–
CCS(=O)(=O)Nc1ccc(Oc2ccc(F)cc2F)c(-c2cn(C)c(=O)c3[nH]ccc23)c1	8.42% (inactive)	–
CNC(=O)c1ccc(Nc2ncc(C(F)(F)F)c(NCc3nccnc3N(C)S(C)(=O)=O)n2)cc1	-9.86% (inactive)	–
COc1c(C)cnc(Cn2cnc3c(Cl)nc(N)nc32)c1C	-3.79% (inactive)	–
CC(C)c1c2cc(-c3ccnc(NC4CCC(NC5CCOCC5)CC4)n3)ccc2nn1C (stereo not given)	-7.1% (inactive)	–
Fc1cccc(-n2cnc3c(NCc4nc5c(F)c(F)ccc5[nH]4)nc(N4CCOCC4)nc32)c1	-13.2% (inactive)	–
COc1ccc(F)c(F)c1C(=O)c1cnc(NC2CCN(S(C)(=O)=O)CC2)nc1N	1.88% (inactive)	–
CCCC(=O)O[C@]1(C(=O)CO)CC[C@H]2[C@@H]3CCC4=CC(=O)CC[C@]4(C)[C@H]3[C@@H](O)C[C@@]21C	4.37% (inactive)	–
Cc1nc(Nc2n[nH]c3c2CN(C(=O)N[C@H](CN(C)C)c2ccccc2)C3(C)C)c2sccc2n1	-3.25% (inactive)	–
COc1ccc(-c2ccc3ncc4c(c3c2)n(-c2ccc(N3CCNCC3)c(C(F)(F)F)c2)c(=O)n4C)cn1	–	1.02 µM (active)
Cc1ccc(C(=O)Nc2ccc(CN3CCN(C)CC3)c(C(F)(F)F)c2)cc1C#Cc1cnc2[nH]ncc2c1	–	12.9 µM (active)
Cc1cc(-n2c(=O)ccc3cnc4[nH]ccc4c32)ccc1F	-7.36% (inactive)	–
C=C1C(=O)O[C@@H]2[C@H]3O[C@]3(C)CC/C=C(\C)CC[C@@H]12	–	11.5 µM (active)
COc1ccc(CNc2nc(N(CCO)CCO)nc3c2ncn3C(C)C)cc1	-27.7% (inactive)	–
